Molecules are shown by their SMILES. This is part of a sample that, as a whole, favours compounds with a hit. Of some 83,000 tested, about 20% had one in any assay.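 Testing used 96-well plates and a 48-hour single-concentration exposure. Example: -40 means 40% of the starting cells died.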 Unmarked numbers belong to inactive results. The source made the active and inactive calls. Rule for the calls: active = growth percent below 10; inactive = the rest.

Some test systems named below: T-47D breast; MDA-MB-435 melanoma; SW-620 colon; MCF7 breast; HCT-116 colon; HCC-2998 colon; KM12 colon.
Common to all, as to test: NCI-60 one-dose screen, 48 h (100 = growth as untreated, 0 = no growth, -100 = all killed)
What all share (details): 10 µM

Take `Cc1ccc(C2NC(=S)N3C(c4ccc(C)cc4)NC(=S)N23)cc1` (centres undefined): the growth with T-47D breast was 47.3%; in the experiment on MDA-MB-435 melanoma it was -35% (active); in the experiment on SW-620 colon, 29.2%; in the experiment with MCF7 breast, 10.5%; with HCT-116 colon, 1.28% (active); with HCC-2998 colon, 47%. The growth in the experiment on KM12 colon was 8.36% (active).

Take `COc1ccc(/C(C#N)=C/c2cccc(OC)c2OC)cc1`: the growth is 80.7% with T-47D breast; 9.46% (active) in the experiment on MDA-MB-435 melanoma; 65.2% with SW-620 colon; 66% in the experiment with MCF7 breast; 89.7% in the experiment on HCT-116 colon; 78.4% in the experiment with HCC-2998 colon. Besides, the growth in the experiment on KM12 colon is 56.7%.

Consider `O=C1c2ccccc2C(=O)c2c1ccc1c(=O)n(-c3ccccc3C(F)(F)F)nnc21`, for which the growth in the experiment on T-47D breast was 15.8%; in the experiment on MDA-MB-435 melanoma, -89.5% (active); in the experiment with SW-620 colon, 11.4%; in the experiment with MCF7 breast, -51.7% (active); with HCT-116 colon, -5.21% (active); with HCC-2998 colon, 28.9%. Further, the growth in the experiment with KM12 colon is 27.2%.

For the compound `CN(C)CCN(Cc1ccccc1)c1ccc2ccccc2n1`, the growth with T-47D breast was 86.3%; with MDA-MB-435 melanoma, 94.4%; in the experiment with SW-620 colon, 91.8%; in the experiment on MCF7 breast it was 86.7%; in the experiment with HCT-116 colon it was 90.4%; in the experiment on HCC-2998 colon, 97.5%. The growth with KM12 colon is 101%.

For `NNC(=O)Oc1c(Cl)cc(Cl)cc1[N+](=O)[O-]`, the growth was 98.5% in the experiment on T-47D breast; 107% in the experiment with MDA-MB-435 melanoma; 105% with SW-620 colon; 87.9% with MCF7 breast; 102% with HCT-116 colon; 103% in the experiment on HCC-2998 colon. In the experiment with KM12 colon, the growth was 106%.

`C=CCn1c(SCC(=O)Nc2ccc(C(=O)/C=C/c3ccc(OC)cc3)cc2)nnc1-c1ccc(OC)c(OC)c1`: the growth was 58.3% with T-47D breast; 86.7% with MDA-MB-435 melanoma; 97.2% in the experiment on SW-620 colon; 43.5% in the experiment on MCF7 breast; 55.5% with HCT-116 colon; 94.6% in the experiment on HCC-2998 colon. Moreover, in the experiment with KM12 colon, the growth was 87.9%.

With `CCOS(=O)(=O)c1c(C(C)C)cc(C(C)C)cc1C(C)C`, the growth in the experiment with T-47D breast was 115%; with MDA-MB-435 melanoma, 99.1%; in the experiment with SW-620 colon it was 98.3%; in the experiment with MCF7 breast, 91.4%; with HCT-116 colon it was 104%; in the experiment with HCC-2998 colon, 99.1%. For the same compound, in the experiment on KM12 colon, the growth is 104%.

Consider `COc1nc2c(c(=O)n1C)CN(c1ccccc1)C(=O)C(C)N2` (centres undefined), for which the growth was 95.5% with T-47D breast; 103% in the experiment on MDA-MB-435 melanoma; 99.9% in the experiment on SW-620 colon; 94.5% with MCF7 breast; 95.4% in the experiment on HCT-116 colon; 94.5% in the experiment with HCC-2998 colon. Besides, the growth with KM12 colon is 105%.

In the case of `Nc1cc(Br)c(-c2nn3c(CCC(=O)c4nc5ccccc5[nH]4)nnc3s2)c(Br)c1`, the growth with T-47D breast was 88%; with MDA-MB-435 melanoma, 90.5%; in the experiment with SW-620 colon, 112%; in the experiment on MCF7 breast it was 87.5%; in the experiment with HCT-116 colon it was 77.9%; in the experiment with HCC-2998 colon, 104%. The growth in the experiment on KM12 colon is 96.4%.

With `Cc1noc(C)c1CSc1ccccc1C(=O)N1CCN(c2cccc(C(F)(F)F)c2)CC1`, the growth in the experiment with T-47D breast was 49.2%; with MDA-MB-435 melanoma, 82.6%; in the experiment on SW-620 colon, 86.5%; in the experiment on MCF7 breast, 79.4%; in the experiment on HCT-116 colon, 55.3%; in the experiment on HCC-2998 colon it was 93.6%. Also, the growth with KM12 colon is 79.2%.

For `O=[N+]([O-])c1cc(Cl)cc(Cl)c1O`, the growth was 93% with T-47D breast; 98.5% in the experiment on MDA-MB-435 melanoma; 103% in the experiment with SW-620 colon; 104% in the experiment on MCF7 breast; 93.5% in the experiment on HCT-116 colon; 105% with HCC-2998 colon. Also, the growth in the experiment with KM12 colon is 98.9%.

With `CCCCCCCCCCOC(c1ccccc1)c1ccccc1`, the growth in the experiment on T-47D breast was 77.1%; in the experiment with MDA-MB-435 melanoma it was 99%; in the experiment with SW-620 colon, 98.1%; in the experiment on MCF7 breast, 91.1%; with HCT-116 colon it was 58.6%; in the experiment with HCC-2998 colon, 99%. The growth with KM12 colon is 89.1%.

Turning to `CCN(CC)CCCC(C)N=C(C1=C(C(=NC(C)CCCN(CC)CC)c2cccc(OC)c2)C(=O)NC1=O)c1cccc(OC)c1` (centres undefined), the growth in the experiment on T-47D breast is -37.3% (active); with MDA-MB-435 melanoma, -91.1% (active); in the experiment on SW-620 colon, -9.07% (active); in the experiment with MCF7 breast, -29.8% (active); in the experiment with HCT-116 colon, -19% (active); in the experiment with HCC-2998 colon, -69.9% (active). Also, the growth in the experiment with KM12 colon was 2.43% (active).

Consider `CC(C)(C)OC(=O)N1CCc2c(sc3ncnc(N/N=C/c4ccc(Br)cc4)c23)C1`, for which the growth with T-47D breast is 34.2%; in the experiment with MDA-MB-435 melanoma it was -20.4% (active); in the experiment on SW-620 colon it was 55%; with MCF7 breast, 12.6%; in the experiment with HCT-116 colon, 47.3%; in the experiment on HCC-2998 colon, 72.1%. For the same compound, the growth with KM12 colon is 46.6%.

Turning to `CN(C)CCCOc1cccc(NC2=C(Cl)C(=O)C(Nc3cccc(OCCCN(C)C)c3)=C(Cl)C2=O)c1`, the growth in the experiment with T-47D breast was -44% (active); with MDA-MB-435 melanoma it was -65.5% (active); in the experiment on SW-620 colon, -61.2% (active); with MCF7 breast it was -38.3% (active); in the experiment on HCT-116 colon, -88.7% (active); with HCC-2998 colon, 14%. In addition, the growth in the experiment with KM12 colon is 13.9%.

For the compound `COc1ccccc1N1CCCSC1=Nc1ccccc1`, the growth with T-47D breast is 107%; in the experiment on MDA-MB-435 melanoma it was 103%; in the experiment with SW-620 colon, 103%; in the experiment with MCF7 breast, 98.6%; in the experiment with HCT-116 colon, 79.2%; in the experiment with HCC-2998 colon it was 108%. Also, the growth with KM12 colon is 91.7%.

`C=CCSC(CC)(CC)C(=O)NC`: the growth was 102% with T-47D breast; 109% in the experiment on MDA-MB-435 melanoma; 103% with SW-620 colon; 94.6% in the experiment on MCF7 breast; 94% with HCT-116 colon; 102% in the experiment with HCC-2998 colon. Further, the growth in the experiment on KM12 colon was 104%.

The values are drawn from PubChem BioAssay (NCI).
